Measurements reported in PubChem BioAssay.
Active and inactive are the calls of the source. Unless noted, no rule for the calls is given here.

Experiments:
[1] = compounds binding Alexa647 anti-His antibody – biochemical, small-molecule microarray, 635 nm fluorescence, artefact control for SMM control protein annotation, primary screen (AID 1128); details: higher = more signal;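 also: score merges feature fluorescence with signal-to-noise for each printed compound spot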
[2] = system: Human papillomavirus type 1a E7 protein (residues 1-88); test: HPV1a E7 small-molecule binders, primary screen, biochemical, small-molecule microarray, residues 1-88, 635 nm (AID 1129); details: small-molecule microarray binding, fluorescence 635 nm; higher = more signal
[3] = biological target: Focal adhesion kinase 1 (Homo sapiens) (UniProt Q05397); test: PTK2 protein binding on printed compound slides – biochemical, small-molecule microarray, 635/667 nm fluorescence, BSA, DTT, primary screen (AID 1130); details: 635 nm fluorescence, higher = more signal;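 also: composite of spot emission at 667 nm and signal to noise over triplicate slides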
Chain of Focal adhesion kinase 1 (Homo sapiens) (Q05397 whole entry, looked up): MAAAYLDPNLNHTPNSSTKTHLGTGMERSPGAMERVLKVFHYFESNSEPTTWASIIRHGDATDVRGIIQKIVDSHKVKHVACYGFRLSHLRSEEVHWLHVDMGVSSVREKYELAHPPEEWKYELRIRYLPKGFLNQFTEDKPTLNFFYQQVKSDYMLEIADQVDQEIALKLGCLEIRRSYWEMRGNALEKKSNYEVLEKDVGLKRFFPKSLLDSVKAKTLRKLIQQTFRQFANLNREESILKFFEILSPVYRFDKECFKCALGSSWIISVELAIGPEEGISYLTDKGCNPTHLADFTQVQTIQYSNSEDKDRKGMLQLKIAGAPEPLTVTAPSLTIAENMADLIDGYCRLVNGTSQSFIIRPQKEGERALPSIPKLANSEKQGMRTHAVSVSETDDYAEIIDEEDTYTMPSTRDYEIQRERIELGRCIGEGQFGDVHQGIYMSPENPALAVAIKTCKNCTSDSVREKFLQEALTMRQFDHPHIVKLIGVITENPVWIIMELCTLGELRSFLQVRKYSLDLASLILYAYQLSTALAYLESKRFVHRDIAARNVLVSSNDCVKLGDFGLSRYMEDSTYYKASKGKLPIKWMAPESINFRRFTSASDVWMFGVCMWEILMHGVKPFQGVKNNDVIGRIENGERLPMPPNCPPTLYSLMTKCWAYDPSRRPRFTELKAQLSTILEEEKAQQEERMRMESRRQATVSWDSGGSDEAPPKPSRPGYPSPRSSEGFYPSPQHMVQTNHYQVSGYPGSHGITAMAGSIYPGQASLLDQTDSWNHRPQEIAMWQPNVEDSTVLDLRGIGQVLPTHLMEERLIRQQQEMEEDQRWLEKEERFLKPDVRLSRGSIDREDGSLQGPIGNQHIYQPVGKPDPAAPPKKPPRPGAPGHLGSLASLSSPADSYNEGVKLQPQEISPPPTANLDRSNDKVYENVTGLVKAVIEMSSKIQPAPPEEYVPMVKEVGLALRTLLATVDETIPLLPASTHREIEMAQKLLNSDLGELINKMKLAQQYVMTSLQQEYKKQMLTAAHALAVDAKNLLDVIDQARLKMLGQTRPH

[4] = system: Fibrinogen (Alexa647-labelled); test: Alexa647-fibrinogen binding to printed small molecules – biochemical, small-molecule microarray, 635/667 nm fluorescence, artefact control for SMM control-protein annotation, profiling panel (AID 1131); details: fibrinogen-A647 binding fluorescence, higher = more signal;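 also: z-score merges 667 nm fluorescence with per-spot signal-to-noise over triplicate slides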
[5] = biological target: Follistatin (Homo sapiens) (UniProt P19883); test: FST protein binding to printed compounds – biochemical, small-molecule microarray, 635/667 nm fluorescence, primary screen (AID 1132); details: 635 nm fluorescence, higher = more signal
Chain of Follistatin (Homo sapiens) (P19883 whole entry, looked up): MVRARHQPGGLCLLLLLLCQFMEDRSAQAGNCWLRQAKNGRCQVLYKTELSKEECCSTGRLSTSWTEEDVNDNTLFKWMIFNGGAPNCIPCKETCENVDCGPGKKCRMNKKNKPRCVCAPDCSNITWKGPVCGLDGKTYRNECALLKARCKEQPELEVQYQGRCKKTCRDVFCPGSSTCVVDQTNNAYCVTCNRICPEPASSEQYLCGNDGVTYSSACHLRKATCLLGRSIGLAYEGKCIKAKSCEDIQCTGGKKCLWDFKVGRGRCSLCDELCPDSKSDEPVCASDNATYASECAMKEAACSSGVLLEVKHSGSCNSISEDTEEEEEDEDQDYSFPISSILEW

[6] = biological target: Fibroblast growth factor 2 (Homo sapiens) (UniProt P09038); test: basic fibroblast growth factor binding to printed compounds – biochemical, small-molecule microarray, 635/667 nm fluorescence, primary screen (AID 1133); details: FGF2, fluorescence 635/667, higher = more signal
Chain of Fibroblast growth factor 2 (Homo sapiens) (P09038 whole entry, looked up): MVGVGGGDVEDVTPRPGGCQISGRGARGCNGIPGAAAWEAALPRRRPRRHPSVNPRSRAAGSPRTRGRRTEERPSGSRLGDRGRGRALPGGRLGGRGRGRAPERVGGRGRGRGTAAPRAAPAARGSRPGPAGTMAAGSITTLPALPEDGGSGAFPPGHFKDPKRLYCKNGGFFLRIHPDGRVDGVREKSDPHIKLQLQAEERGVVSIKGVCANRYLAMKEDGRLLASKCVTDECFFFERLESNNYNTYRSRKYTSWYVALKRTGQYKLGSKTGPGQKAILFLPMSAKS

[7] = JC-1 mitochondrial potential readout, lung cancer cells – cell-based, A549, JC-1 fluorescence, basal, 24 h, 100 nL, profiling panel (AID 1138); details: higher = more signal;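 also: A549 lung adenocarcinoma cells under basal conditions with no added stimulus; test concentration not given here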
Lefty1 = Lefty1 protein binding to printed compounds – biochemical, small-molecule microarray, 635/667 nm fluorescence, primary screen (AID 1139); details: fluorescence 635/667, higher = more signal
[8] = system: wheat germ agglutinin (Triticum aestivum), Alexa647-labelled; test: Alexa647-WGA lectin binding to printed small molecules – biochemical, small-molecule microarray, 635/667 nm fluorescence, artefact control for SMM control-protein annotation, profiling panel (AID 1140); details: WGA-A647 binding, 635 nm fluorescence, higher = more signal;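 also: score merges 667 nm feature emission with signal to noise over triplicate slides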
[9] = biological target: Luciferin 4-monooxygenase (Photinus pyralis) (UniProt P08659); test: inhibition of purified Photinus pyralis luciferase – biochemical, luminescence, purified enzyme, 2006 set, primary screen (AID 1141); details: purified firefly luciferase, SteadyGlo luminescence, 30 min; higher = more signal, called active from +8 up or from −8 down;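 also: cell-free assay with purified firefly luciferase at 100 ng per well in PBS; test concentration not given here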
Chain of Luciferin 4-monooxygenase (Photinus pyralis) (P08659 whole entry, looked up): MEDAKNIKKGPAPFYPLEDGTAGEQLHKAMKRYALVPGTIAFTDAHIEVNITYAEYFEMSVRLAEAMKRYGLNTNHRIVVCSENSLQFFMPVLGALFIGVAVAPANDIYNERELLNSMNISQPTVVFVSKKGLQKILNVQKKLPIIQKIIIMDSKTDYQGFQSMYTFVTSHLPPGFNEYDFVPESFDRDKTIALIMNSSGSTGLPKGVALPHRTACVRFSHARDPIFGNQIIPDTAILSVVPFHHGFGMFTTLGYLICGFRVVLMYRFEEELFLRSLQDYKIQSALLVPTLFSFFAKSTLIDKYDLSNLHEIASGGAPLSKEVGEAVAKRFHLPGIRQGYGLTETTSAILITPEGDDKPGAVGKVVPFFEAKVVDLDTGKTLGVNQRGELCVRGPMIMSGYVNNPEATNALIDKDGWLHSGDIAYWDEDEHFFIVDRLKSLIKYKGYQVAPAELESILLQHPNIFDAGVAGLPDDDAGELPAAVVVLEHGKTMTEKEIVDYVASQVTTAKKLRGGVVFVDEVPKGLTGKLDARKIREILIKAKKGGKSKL

[10] = system: Wnt5a (protein binding on small-molecule microarray); test: small molecules binding Wnt5a protein – biophysical, small-molecule microarray, 635/667 nm fluorescence, primary screen (AID 1142); details: 635 nm fluorescence, higher = more signal;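 also: fluorescence read at 667 nm with signal to noise per printed feature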
[11] = ATP-based viability of Huh7 replicon cells – cell-based, CellTiter-Glo luminescence, basal, 48 h, cytotoxicity control for HCV replication inhibitor project, primary screen (AID 1143); details: higher = more signal, called active from +8 up or from −8 down;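 also: Huh7 hepatoma cells carrying a hepatitis C replication reporter with no stimulus; test concentration not given here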
[12] = Pseudomonas biofilm growth suppression – PAO1 strain, BacTiter-Glo luminescence, LB-PBS, primary screen (AID 1144); details: P. aeruginosa PAO1 biofilm, 12 h, higher = more signal
[13] = basal CRE-LacZ reporter activity in PC12 – cell-based, unstimulated, primary screen (AID 1145); details: no forskolin, luminescence, 4.5 h, higher = more signal, called active from +8 up or from −8 down
[14] = forskolin-driven CRE-LacZ activity in PC12 – cell-based, CRE-LacZ reporter, forskolin-stimulated, primary screen (AID 1146); details: luminescence, 4.5 h, higher = more signal, called active from +8 up or from −8 down;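 also: PC12 cells with 6xCRE LacZ reporter stimulated by forskolin 10 µM; beta-galactosidase reporter signal reflecting CREB driven transcription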
[15] = biological target: Streptavidin (Streptomyces avidinii) (UniProt P22629); test: compounds binding control protein streptavidin – biophysical, small-molecule microarray, 635/667 nm fluorescence, artefact control for SMM compound annotation, primary screen (AID 1147); details: higher = more signal;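 also: signal reflects streptavidin binding to arrayed compounds as a control protein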
Chain of Streptavidin (Streptomyces avidinii) (P22629 whole entry, looked up): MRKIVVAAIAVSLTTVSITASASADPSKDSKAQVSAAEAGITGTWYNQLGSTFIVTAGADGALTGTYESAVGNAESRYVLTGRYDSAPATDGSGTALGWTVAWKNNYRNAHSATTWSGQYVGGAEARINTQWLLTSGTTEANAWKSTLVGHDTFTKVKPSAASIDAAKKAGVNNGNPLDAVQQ

[16] = probe aInhba binding on compound microarray – biochemical, small-molecule microarray, 635/667 nm fluorescence, primary screen (AID 1148); details: higher = more signal;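 also: score merges 667nm spot fluorescence with signal-to-noise for antibody binding to printed compounds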
Torsin-1A (Homo sapiens) [17] = biological target: Torsin-1A (Homo sapiens) (UniProt O14656); test: TOR1A wild-type binding on microarray – cell lysate, small-molecule microarray, lysate, 635/667 nm, primary screen (AID 1149); details: COS7 hTOR1A-WT lysate, 635 nm fluorescence, higher = more signal
Chain of Torsin-1A (Homo sapiens) (O14656 whole entry, looked up): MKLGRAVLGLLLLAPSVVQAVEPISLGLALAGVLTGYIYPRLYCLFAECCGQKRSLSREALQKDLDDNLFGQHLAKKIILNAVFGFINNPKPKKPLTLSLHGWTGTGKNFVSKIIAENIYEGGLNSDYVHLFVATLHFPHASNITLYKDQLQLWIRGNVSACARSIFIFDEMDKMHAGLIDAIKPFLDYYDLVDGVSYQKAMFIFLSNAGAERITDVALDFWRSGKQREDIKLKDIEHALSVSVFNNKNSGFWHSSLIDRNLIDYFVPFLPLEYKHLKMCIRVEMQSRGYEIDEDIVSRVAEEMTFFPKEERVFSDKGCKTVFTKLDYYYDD

Torsin-1A (Homo sapiens) [18] = biological target: Torsin-1A (Homo sapiens) (UniProt O14656); test: torsin A mutant lysate binding on microarrays – cell lysate, small-molecule microarray, COS7 lysate, 635/667 nm fluorescence, primary screen (AID 1150); details: COS7 hTOR1A mutant lysate, 635 nm fluorescence, higher = more signal;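 also: score pools 667 nm emission and signal to noise measuring lysate protein binding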
[19] = system: Sonic hedgehog protein (Shh); test: Sonic hedgehog microarray binding compounds – biochemical, small-molecule microarray, 635/667 nm fluorescence, primary screen (AID 1151); details: 635 nm fluorescence, higher = more signal;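 also: Shh protein binding to compounds spotted on small-molecule microarray slides; score combines spot fluorescence intensity with signal-to-noise across triplicate slides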

Question: With `O=C1C[C@@H](O)[C@@H](O)[C@@H]2[C@@H]3C(=O)N(C4CCCCC4)C(=O)[C@@H]3CC[C@H]12` as the compound, how does the composite z-score [1] read?
Answer: 0.335

Question: What about the composite z-score [2] of the same compound?
Answer: 0.949

Question: And the composite z-score [3]?
Answer: 0.329

Question: And the composite z-score [4]?
Answer: 0.583

Question: What about the composite z-score [5] of the same compound?
Answer: 0.525

Question: What about the composite z-score [6] of the same compound?
Answer: 0.521

Question: And the z-score [7]?
Answer: -0.338

Question: And the composite z-score (Lefty1)?
Answer: 0.422

Question: What about the composite z-score [8] of the same compound?
Answer: 0.103

Question: And the z-score [9]?
Answer: -0.163 (inactive)

Question: And the composite z-score [10]?
Answer: 0.0832

Question: And the z-score [11]?
Answer: 0.406 (inactive)

Question: And the z-score [12]?
Answer: -0.653 (inactive)

Question: And the z-score [13]?
Answer: -0.0258 (inactive)

Question: What about the z-score [14] of the same compound?
Answer: -0.444 (inactive)

Question: And the composite z-score [15]?
Answer: 0.0447

Question: And the composite z-score [16]?
Answer: -0.128

Question: What about the composite z-score (Torsin-1A (Homo sapiens) [17]) of the same compound?
Answer: 0.296

Question: What about the composite z-score (Torsin-1A (Homo sapiens) [18]) of the same compound?
Answer: 0.585

Question: What about the composite z-score [19] of the same compound?
Answer: -0.0419

Question: What does the source list for `COCCOC(=O)N1C(=O)[C@@]2(c3cc(C#CCNC(N)=O)ccc31)[C@H](c1ccccc1OCCO)N1[C@H](c3ccccc3)[C@H](c3ccccc3)OC(=O)[C@H]1[C@@H]2C(=O)N1CCN(c2ncccn2)CC1`?
Answer: composite z-score [1]: 1.94; composite z-score [2]: 0.74; composite z-score [3]: 0.491; composite z-score [4]: 0.714; composite z-score [5]: 0.705; composite z-score [6]: 1.55; z-score [7]: -1.08; composite z-score (Lefty1): 0.296; composite z-score [8]: 0.727; z-score [9]: -1.9 (inactive); composite z-score [10]: 0.734; z-score [11]: -1.96 (inactive); z-score [12]: -0.897 (inactive); z-score [13]: -0.465 (inactive); z-score [14]: 2.16 (inactive); composite z-score [15]: 0.29; composite z-score [16]: 0.0497; composite z-score (Torsin-1A (Homo sapiens) [17]): 0.303; composite z-score (Torsin-1A (Homo sapiens) [18]): 0.923; composite z-score [19]: 0.966

Question: Which results are given for `CO[C@@H]1COC(=O)[C@@H]2CCCN2C(=O)[C@@H](C)COC(=O)[C@H](COCc2ccccc2)NC(=O)CC=C[C@H]1C`?
Answer: composite z-score [1]: 0.284; composite z-score [2]: 0.692; composite z-score [3]: 0.0252; composite z-score [4]: 0.385; composite z-score [5]: 0.421; composite z-score [6]: 0.27; z-score [7]: -0.714; composite z-score (Lefty1): 0.698; composite z-score [8]: -0.07; z-score [9]: 0.951 (inactive); composite z-score [10]: -0.127; z-score [11]: -0.388 (inactive); z-score [12]: -0.623 (inactive); z-score [13]: -0.799 (inactive); z-score [14]: 0.435 (inactive); composite z-score [15]: 0.107; composite z-score [16]: -0.172; composite z-score (Torsin-1A (Homo sapiens) [17]): 0.999; composite z-score (Torsin-1A (Homo sapiens) [18]): 0.121; composite z-score [19]: 0.731

Question: Which results are given for `COCCOC(=O)N1C(=O)[C@@]2(c3cc(C#CC4(O)CCCCCC4)ccc31)[C@H](C(=O)N1CCN(c3ncccn3)CC1)[C@H]1C(=O)O[C@H](c3ccccc3)[C@H](c3ccccc3)N1[C@@H]2c1ccc(OCCO)cc1`?
Answer: composite z-score [1]: 2.08; composite z-score [2]: 1.2; composite z-score [3]: 0.289; composite z-score [4]: 0.889; composite z-score [5]: 1.29; composite z-score [6]: 1.35; z-score [7]: -1.34; composite z-score (Lefty1): 0.637; composite z-score [8]: 1.09; z-score [9]: -2.19 (inactive); composite z-score [10]: 0.495; z-score [11]: -3.05 (inactive); z-score [12]: 0.905 (inactive); z-score [13]: -0.878 (inactive); z-score [14]: -0.249 (inactive); composite z-score [15]: 0.436; composite z-score [16]: 0.303; composite z-score (Torsin-1A (Homo sapiens) [17]): 0.227; composite z-score (Torsin-1A (Homo sapiens) [18]): 0.425; composite z-score [19]: 1.17

Question: Which composite z-score [1] does the source give for `CCOC(=O)[C@H](CC(C)C)NC(=O)CCC1CC(OC(=O)NCc2cccc3ccccc23)CC2(CCCC(COC(=O)NCCc3ccccc3OC)O2)O1` (stereo not given in full) here?
Answer: 1.02

Question: What about the composite z-score [2] of the same compound?
Answer: 1.12

Question: And the composite z-score [3]?
Answer: 0.0969

Question: And the composite z-score [4]?
Answer: 0.949

Question: And the composite z-score [5]?
Answer: 0.583

Question: What about the composite z-score [6] of the same compound?
Answer: 0.485

Question: What about the z-score [7] of the same compound?
Answer: 0.041

Question: What about the composite z-score (Lefty1) of the same compound?
Answer: 1.5

Question: And the composite z-score [8]?
Answer: 0.225

Question: And the z-score [9]?
Answer: 0.755 (inactive)

Question: What about the composite z-score [10] of the same compound?
Answer: -0.0588

Question: And the z-score [11]?
Answer: -1.86 (inactive)

Question: What about the z-score [12] of the same compound?
Answer: 0.6 (inactive)

Question: And the z-score [13]?
Answer: -0.44 (inactive)

Question: And the z-score [14]?
Answer: 0.0744 (inactive)

Question: What about the composite z-score [15] of the same compound?
Answer: 0.556

Question: What about the composite z-score [16] of the same compound?
Answer: -0.217

Question: And the composite z-score (Torsin-1A (Homo sapiens) [17])?
Answer: 0.203

Question: And the composite z-score (Torsin-1A (Homo sapiens) [18])?
Answer: 0.408

Question: What about the composite z-score [19] of the same compound?
Answer: 1.07
